# According to PubChem BioAssay AID624125 (The Scripps Research Institute Molecular Screening Center, 2012):
# The campaign covered roughly 360,000 compounds. About 2,600 (0.72%) were called active. What follows is part of a selection rich in actives, with near analogues and random picks from the rest. A number with no mark means an inactive call.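 How the source made its calls: active means inhibition above its plate's cutoff, the mean inhibition of sample wells plus 3 SD (cut at about 27% in these data); inactive means the rest.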
# Molecular target: Muscarinic acetylcholine receptor M4 (Homo sapiens) (UniProt P08173)
# Assay: CHRM4 blockers of acetylcholine calcium response – CHO cells, Fluo-8 calcium fluorescence, primary screen (AID 624125);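 further: 0% = acetylcholine EC80 with DMSO and 100% = DMSO without agonist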
# Details: CHO-hM4 cells, ACh EC80, Fluo-8 calcium fluorescence; at 3 µM; active compounds read high
# Muscarinic acetylcholine receptor M4 (Homo sapiens), sequence (P08173 whole entry, looked up): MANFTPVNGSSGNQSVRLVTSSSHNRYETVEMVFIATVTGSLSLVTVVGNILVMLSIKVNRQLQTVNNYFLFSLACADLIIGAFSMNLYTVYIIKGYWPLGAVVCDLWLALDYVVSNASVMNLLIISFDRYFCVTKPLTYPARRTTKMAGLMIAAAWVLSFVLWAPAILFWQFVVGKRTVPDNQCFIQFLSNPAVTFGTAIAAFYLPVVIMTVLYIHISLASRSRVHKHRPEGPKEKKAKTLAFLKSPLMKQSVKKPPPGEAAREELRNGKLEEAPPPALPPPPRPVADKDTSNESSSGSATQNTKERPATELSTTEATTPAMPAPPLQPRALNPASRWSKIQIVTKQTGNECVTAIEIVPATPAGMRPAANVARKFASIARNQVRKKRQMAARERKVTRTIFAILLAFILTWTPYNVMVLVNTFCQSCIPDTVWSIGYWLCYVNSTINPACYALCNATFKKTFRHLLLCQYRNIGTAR
row,SMILES,inhibition
1,CCC(=O)Nc1cc(C(F)(F)F)ccc1N1CCCC1,3.82%
2,O=C(CN1CCCCCC1)Nc1ccc(Cl)cc1F,-14.1%
3,Cc1c(Cl)cccc1NC(=O)CSc1ccc(-c2cccnc2)nn1,4.65%
4,CC(C)(O)C#Cc1ncc(C(F)(F)F)cc1Cl,3.84%
5,O=C1Nc2c(Br)cc(Br)cc2C1(O)N1CCOCC1 (stereo not given),-12%
6,Nc1cc2c(cc1Br)-c1ccc(F)cc1C2=O,-3.7%
7,Fc1cccc(Cc2c(-c3ccc(Cl)cc3)nc3ccc(Cl)cn23)c1,-24.1%
8,COc1cc(/C=C(\C#N)C(=O)Nc2ccc3ccccc3c2)c([N+](=O)[O-])cc1OC,28.5% (active)
9,CC1CCCN(c2ccc(C(=O)NCCc3ccccc3)cn2)C1 (stereo not given),-4.49%
10,O=C(CN1CCCCCC1)N1c2ccccc2Sc2ccc(C(F)(F)F)cc21,98% (active)
11,COc1ccc(C(c2nnnn2Cc2cccs2)N2CCN(c3ccccc3)CC2)cc1OC (stereo not given),-1.13%
12,C[C@H]1[C@H]2c3nc4ccccc4n3C[C@H]1ON2C1CCCCC1,-2.5%
13,COC(=O)c1ccc2nc(-c3cccc(Br)c3)c(Cc3ccc(OC)cc3C)n2c1,1.2%
14,CCC(=O)OCc1c(C(F)(F)F)nn(C)c1Oc1cccc(C(F)(F)F)c1,9.7%
15,COc1ccc(NC(=O)CCn2ccnc2)c(OC)c1,4.14%
16,Cc1ccc(C(=O)N(CN2CCCC2=O)c2ccc(F)cc2)cc1,6.56%
17,CCCCN1C(=O)/C(=C2/C=CC=CN2C)SC1=S,28.7% (active)
18,O=C(N[C@@H](Cc1ccccc1)C(=O)OCc1ccccc1)c1nc[nH]c1C(=O)N[C@@H](Cc1ccccc1)C(=O)OCc1ccccc1,2.96%
19,COC(CNC(=O)c1ccc2c(c1)ncn2-c1cc(C)cc(C)c1)OC,-0.94%
20,Cc1ccc(S(=O)(=O)N(CC(=O)NCCSC2CCCCC2)c2ccccc2F)cc1,-2.75%
21,COC(=O)c1cc(S(=O)(=O)N2CCC(C(N)=O)CC2)oc1C,-3.75%
22,OCCC1CN(Cc2cccc(OC3CCCC3)c2)CCN1Cc1ccsc1 (stereo not given),2.69%
23,c1ccc2cc3[nH]c(CN4CCCCC4)nc3cc2c1,-0.37%
24,O=C(CNS(=O)(=O)c1ccc2c(c1)OCCCO2)N1CCN(c2ccc(F)cc2)CC1,-7.25%
25,CN1CCN(C2Cc3ccc(Cl)cc3Sc3ccc(F)cc32)CC1 (stereo not given),38.1% (active)
